Screening data (PubChem BioAssay)
An excerpt weighted towards active compounds, which were near 5.4% of everything screened.
NR0B1 inh – DAX1 (NR0B1) inhibitors, primary screen, cell-based, HEK293, Gal4-DAX1, luciferase luminescence; HEK293 Gal4-DAX1 luciferase reporter; inhibition, % at 6.75 µM; actives 0.99% (n = 340,000);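 active = inhibition above the mean over all tested compounds plus 3 SD, cut at about 4.2% in these data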;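 also: inhibition shows as a rise in luminescence from relieved DAX1 repression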
HSF1 inhib – HSF1 inhibitors in luciferase reporter cells, primary screen, cell-based, NIH3T3, luminescence | NIH3T3-HGL HSE-luciferase, MG132-induced, luminescence 8 h; stronger effect = lower value | activity change, negative = inhibition, % at 7.5 µM (by protocol) | actives 0.77% (n = 300,000) | AID 2098, 2009;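 active = more than half of replicate wells show activity change below -50%, luminescence cut by over half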;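 also: luciferase reports HSF-1 transcriptional activity via heat shock element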
GAA850 FXN act – FXN promoter activators, primary screen, cell-based, luciferase luminescence, HEK293 lucGAA850. HEK293 lucGAA850 FXN promoter luciferase reporter, 24 h; percent of 10 µM SAHA response. activation, % at 6 µM. actives 0.56% (n = 360,000);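 active = activation above the average of all compounds screened plus 3 SD, cutoff fixed separately per campaign, cut at about 7.5% in these data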
AHR activator – AHR activators, primary screen, cell-based, luminescence, luciferase reporter, human; Aryl hydrocarbon receptor (Homo sapiens), P35869; AHR-responsive luciferase reporter cells; activation, % at 5 µM; actives 2.5% (n = 320,000); AID 2796, 2010; in the data active = activation above about 47%
HSF1 activator – HSF-1 activators, primary screen, NIH3T3-HGL cells, MG132 stress, luminescence, single point; NIH3T3-HGL HSF-1 luciferase reporter, 8 h; 100% = twice DMSO control signal; activation, % at 9 µM; actives 1.7% (n = 300,000);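 active = mean replicate activation of at least 50% with a set share of replicates each reaching 50%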
Large screens that a line does not name were inactive.

Cc1ccc(-c2nc3ncccn3c2Nc2ccc3c(c2)OCCO3)cc1	none
CCCCN(CCCC)S(=O)(=O)c1ccc(C(=O)Nc2nnc(CSC)o2)cc1	NR0B1 inh 4.2
CCN(CC)C(=O)COc1ccc2oc(C)c(C(=O)OC(C)C)c2c1	AHR activator 67
Cc1ccccc1C(C)NS(=O)(=O)c1ccc2c(c1)OCCO2 (centres undefined)	none (no result: HSF1 inhib, HSF1 activator)
COc1ccccc1Nc1nc(NCCC(C)C)nc(N)c1[N+](=O)[O-]	AHR activator 49 (no result: NR0B1 inh)
Clc1ncnc2scc(C3COc4ccccc4O3)c12 (centres undefined)	HSF1 activator 58
COc1cc2c(cc1NC(=O)CSc1ccc(C)cc1)oc1ccccc12	none
CSc1ccccc1NC(=O)C1CCN(S(C)(=O)=O)CC1	none
Cc1ccc(NC(=O)CN2C(=O)NC3(CCCCC3C)C2=O)cc1S(=O)(=O)N1CCOCC1 (centres undefined)	none (no result: HSF1 inhib, AHR activator, HSF1 activator)
CC1=CC(=O)c2ccccc2C1=O	none
CC(C)(C)C(=O)NC(=S)Nc1sc2c(c1C#N)CCCCC2	AHR activator 59
COCCc1ccc(OC2(C)CCN(Cc3cccc(OCOC)c3)C2)cc1 (centres undefined)	none (no result: NR0B1 inh, HSF1 inhib, AHR activator, HSF1 activator)
CCN(CC)C(=O)Cn1cc(SCC(=O)NC2CCCC2)c2ccccc21	none
c1ccc(OCCN2CCN(C(c3ccccc3)c3ccccc3)CC2)cc1	none
CN(/N=C/C=C/c1ccccc1)c1cc(=O)n(C)c(=O)[nH]1	AHR activator 70
COc1cc2c(cc1NC(=O)CSc1nnc(Cc3cccs3)n1C)oc1ccccc12	AHR activator 47 (no result: HSF1 inhib, HSF1 activator)
CC(C)(C)NC(=O)COc1ccc(CNc2ncn[nH]2)cc1	none
Cc1cc(/C=C2\SC(=O)N(C)C2=O)c(C)n1-c1ccc(O)cc1	HSF1 inhib -70
COc1cc2cc(Oc3ccc4ccc(=O)oc4c3)c(=O)oc2cc1OC(=O)C=C(C)C	none (no result: NR0B1 inh, GAA850 FXN act)
COC(=O)C1C(=O)C2=C(CC1C)NC(C)=C(C(=O)OCc1ccc(OC)cc1)C2c1ccc(C)o1 (centres undefined)	HSF1 activator 112
CNC(=O)CCN(Cc1ccco1)S(=O)(=O)c1ccc(OC)c(OC)c1	none
CC(C)OC(=O)/C(=C\c1ccc2c(c1)c1ccccc1n2C)NC(=O)c1ccccc1	AHR activator 75
CC(=O)Nc1ccc(C2=CC(=O)C[C@H](c3ccc4c(c3)OCO4)C2)cc1	none (no result: HSF1 inhib, HSF1 activator)
CC(=O)C1=C(O)C(=O)N(c2cccc(Br)c2)C1c1ccc(Br)cc1 (centres undefined)	none
CCOC(=O)c1c(N2CCCCC2)c2ccccc2[nH]c1=O	HSF1 inhib -59
COc1ccc(/C=N/NS(=O)(=O)c2ccc(C)cc2)cc1OC(=O)c1ccccc1	none (no result: HSF1 inhib, HSF1 activator)
Cc1c(Cl)ccc2c1NC(=O)C21NC(CCC(N)=O)[C@H]2C(=O)N(c3ccc(Cl)cc3)C(=O)[C@H]21 (some centres undefined)	HSF1 activator 56
CCC1CN(C(=O)N2CCC(C(=O)NCc3ccc(OC)cc3OC)CC2)c2ccccc2O1 (centres undefined)	none
CCOc1ccc(NC(=O)c2ccc3c(=O)n(-c4ccc(OC)cc4OC)c(=S)[nH]c3c2)cc1	HSF1 inhib -81
Cn1c(SCC(=O)N2CC(=O)Nc3ccccc32)nnc1C(F)(F)F	none (no result: HSF1 inhib, AHR activator, HSF1 activator)
CNc1nc(N)c([N+](=O)[O-])c(NCC2CCCO2)n1 (centres undefined)	NR0B1 inh 5.2
O=C(Cc1ccc(NC(=O)C2CCN(C(=O)c3ccccc3)CC2)cc1)Nc1cccc(C(=O)N2CCCCC2)c1	none (no result: HSF1 inhib, AHR activator, HSF1 activator)
O=C(CSCCO)Nc1cccc2ccccc12	none
Cc1ccc(C(=O)Nc2ccccc2C(=O)O)cc1S(=O)(=O)NCc1ccccc1	HSF1 inhib -92
CCCCN(CCCNC(=O)C1CCN(S(=O)(=O)CC)CC1)c1ccccc1	HSF1 activator 64
CCOC(CNC(=O)CN1C(=O)COc2ccc(S(=O)(=O)N3CC(C)CC(C)C3)cc21)OCC (centres undefined)	none
COC(=O)c1ccccc1NC(=O)c1nc(S(=O)(=O)Cc2ccccc2)ncc1Cl	none
